# From the supplement of paper PMC8728848
# The sample as a whole holds a higher share of the strongest signals than the screen did.
# B1: Regenerating Gene I (Homo sapiens), P05451 (protein)
# chain: MAQTSSYFMLISCLMFLSQSQGQEAQTELPQARISCPEGTNAYRSYCYYFNEDRETWVDADLYCQNMNSGNLVSVLTQAEGAFVASLIKESGTDDFNVWIGLHDPKKNRRWHWSSGSLVSYKSWGIGAPSSVNPGYCVSLTSSTGFQKWKDVPCEDKFSFVCKFKN
# Key:
# Experiment in all cases: glycan array binding signal (z-score within array); higher = stronger binding
# Details in all cases: glycan notation: IUPAC condensed, linker removed
# Fuc(a1-2)Gal(b1-3)GlcNAc = biological target: Fuc(a1-2)Gal(b1-3)GlcNAc
# Summary of the method: (§1)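 Glycan array binding is given as a within-array Z-score, which can be read as non-binding when negative. The arrays, 3228 of them, came from the Consortium for Functional Glycomics database and were retained only where the protein sequence was available. Z-scores were averaged across arrays of the same protein sequence at different concentrations or buffers and across linkers.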
# [1] = biological target: Fuc(a1-2)[GalNAc(a1-3)]Gal(b1-3)GlcNAc
# Summary of the method: as §1
# [2] = biological target: Fuc(a1-3)[GalNAc(b1-4)]GlcNAc
# Summary of the method: as §1
# Gal(a1-4)Gal(b1-4)Glc = biological target: Gal(a1-4)Gal(b1-4)Glc
# Summary of the method: as §1
# Gal(a1-4)GlcNAc = biological target: Gal(a1-4)GlcNAc
# Summary of the method: as §1
# [3] = biological target: Gal(b1-3)GlcNAc(b1-3)Gal(b1-4)GlcNAc
# Summary of the method: as §1
# [4] = biological target: Gal(b1-3)[Fuc(a1-4)]GlcNAc(b1-3)Gal(b1-3)[Fuc(a1-4)]GlcNAc
# Summary of the method: as §1
# [5] = biological target: Gal(b1-4)GlcNAc(a1-6)Gal(b1-4)GlcNAc
# Summary of the method: as §1
# Gal3S(b1-4)Glc = biological target: Gal3S(b1-4)Glc
# Summary of the method: as §1
# Gal4S(b1-4)GlcNAc = biological target: Gal4S(b1-4)GlcNAc
# Summary of the method: as §1
# GalNAc(a1-3)GalNAc = biological target: GalNAc(a1-3)GalNAc
# Summary of the method: as §1
# Glc(a1-6)Glc(a1-6)Glc = biological target: Glc(a1-6)Glc(a1-6)Glc
# Summary of the method: as §1
# GlcA(b1-3)GlcNAc = biological target: GlcA(b1-3)GlcNAc
# Summary of the method: as §1
# [6] = biological target: GlcNAc(b1-2)Gal(b1-3)GalNAc
# Summary of the method: as §1
# GlcNAc(b1-3)Gal = biological target: GlcNAc(b1-3)Gal
# Summary of the method: as §1
# [7] = biological target: GlcNAc(b1-4)Gal(b1-4)GlcNAc
# Summary of the method: as §1
# [8] = biological target: GlcNAc(b1-4)[GlcNAc(b1-6)]GalNAc
# Summary of the method: as §1
# GlcNAc3Prop(b1-4)GlcNAc = biological target: GlcNAc3Prop(b1-4)GlcNAc
# Summary of the method: as §1
# Man(a1-3)[Man(a1-6)]Man = biological target: Man(a1-3)[Man(a1-6)]Man
# Summary of the method: as §1
# [9] = biological target: Man(a1-3)[Man(a1-6)]Man(a1-6)[Man(a1-2)Man(a1-3)]Man(b1-4)GlcNAc(b1-4)GlcNAc
# Summary of the method: as §1
# [10] = biological target: Neu5Ac(a2-3)Gal(b1-3)GlcNAc6S
# Summary of the method: as §1
# [11] = biological target: Neu5Ac(a2-3)Gal(b1-3)[Fuc(a1-4)]GlcNAc(b1-3)Gal(b1-4)[Fuc(a1-3)]GlcNAc
# Summary of the method: as §1
# [12] = biological target: Neu5Ac(a2-3)Gal(b1-4)[Fuc(a1-3)]GlcNAc(b1-6)[Gal(b1-3)]GalNAc
# Summary of the method: as §1
# [13] = biological target: Neu5Ac(a2-6)Gal(b1-4)GlcNAc(b1-2)Man(a1-3)[GlcNAc(b1-2)Man(a1-6)]Man(b1-4)GlcNAc(b1-4)GlcNAc
# Summary of the method: as §1
# [14] = biological target: Neu5Ac(a2-6)Gal(b1-4)GlcNAc(b1-2)Man(a1-3)[Neu5Ac(a2-6)Gal(b1-4)GlcNAc(b1-2)Man(a1-6)]Man(b1-4)GlcNAc(b1-4)GlcNAc
# Summary of the method: as §1
# [15] = biological target: Neu5Ac(a2-6)Gal(b1-4)GlcNAc(b1-2)Man(a1-6)[Gal(b1-4)GlcNAc(b1-2)Man(a1-3)]Man(b1-4)GlcNAc(b1-4)GlcNAc
# Summary of the method: as §1
# [16] = biological target: Neu5Ac(a2-6)Gal(b1-4)GlcNAc(b1-3)Gal(b1-4)[Fuc(a1-3)]GlcNAc(b1-3)Gal(b1-4)[Fuc(a1-3)]GlcNAc
# Summary of the method: as §1
# [17] = biological target: Neu5Ac(a2-8)Neu5Ac(a2-8)Neu5Ac(a2-3)Gal(b1-4)Glc
# Summary of the method: as §1
binder,measurement,setting,value
B1,glycan array binding signal (z-score),Fuc(a1-2)Gal(b1-3)GlcNAc,0.417
same,glycan array binding signal (z-score),[1],-0.479
same,glycan array binding signal (z-score),[2],0.315
same,glycan array binding signal (z-score),Gal(a1-4)Gal(b1-4)Glc,3.58
same,glycan array binding signal (z-score),Gal(a1-4)GlcNAc,0.102
same,glycan array binding signal (z-score),[3],-0.537
same,glycan array binding signal (z-score),[4],-0.396
same,glycan array binding signal (z-score),[5],0.071
same,glycan array binding signal (z-score),Gal3S(b1-4)Glc,0.272
same,glycan array binding signal (z-score),Gal4S(b1-4)GlcNAc,0.291
same,glycan array binding signal (z-score),GalNAc(a1-3)GalNAc,-0.588
same,glycan array binding signal (z-score),Glc(a1-6)Glc(a1-6)Glc,-0.118
same,glycan array binding signal (z-score),GlcA(b1-3)GlcNAc,0.836
same,glycan array binding signal (z-score),[6],-0.206
same,glycan array binding signal (z-score),GlcNAc(b1-3)Gal,-0.215
same,glycan array binding signal (z-score),[7],2.18
same,glycan array binding signal (z-score),[8],1.91
same,glycan array binding signal (z-score),GlcNAc3Prop(b1-4)GlcNAc,-0.533
same,glycan array binding signal (z-score),Man(a1-3)[Man(a1-6)]Man,7.74
same,glycan array binding signal (z-score),[9],-0.594
same,glycan array binding signal (z-score),[10],-0.09
same,glycan array binding signal (z-score),[11],5.84
same,glycan array binding signal (z-score),[12],-0.128
same,glycan array binding signal (z-score),[13],-0.412
same,glycan array binding signal (z-score),[14],-0.473
same,glycan array binding signal (z-score),[15],-0.33
same,glycan array binding signal (z-score),[16],-0.304
same,glycan array binding signal (z-score),[17],-0.596
